20 compounds from PubChem BioAssay (NCI) can be followed below.

Assay [1] in a line: NCI Yeast Anticancer Drug Screen. Data for the rad50 strain (AID 155).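 Note: 0% = growth of vehicle-only cultures of the same strain.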 As to conditions: S. cerevisiae rad50 strain growth inhibition; at 50.0 µM; active compounds read high. The method, boiled down:
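A DNA repair-deficient yeast mutant serves as the test organism; compound-induced growth inhibition is calculated against vehicle-treated cells.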

A short description of assay [2]: NCI Yeast Anticancer Drug Screen. Data for the mec2-1 strain (AID 157). As to conditions: S. cerevisiae mec2-1 strain, at 50.0 µM, active compounds read high. The method in brief:
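Growth inhibition is read against vehicle-treated controls after compound exposure of the mec2-1 yeast strain, which is defective in DNA damage repair or cell cycle control.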

A short description of assay [3]: NCI Yeast Anticancer Drug Screen. Data for the sgs1 mgt1 strain (AID 161).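 Note: 0% = growth of cultures given vehicle only.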 Conditions: S. cerevisiae sgs1 mgt1 strain, at 50.0 µM, active compounds read high. The method, boiled down: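 Yeast cells carrying a defined DNA-repair defect were exposed to test compounds. Growth inhibition was measured relative to vehicle-treated controls.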
The nature of assay [4]: NCI Yeast Anticancer Drug Screen. Data for the cln2 rad14 strain (AID 165).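 Note: 0% = growth equal to vehicle treated cultures.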 As to conditions: S. cerevisiae cln2 rad14 strain, at 50.0 µM, active compounds read high. The method, boiled down: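 Growth inhibition, relative to vehicle-treated controls, is the read-out. The test organism is a yeast strain with defined genetic alterations, cln2 rad14.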
A short description of assay [5]: NCI Yeast Anticancer Drug Screen. Data for the bub3 strain (AID 167). As to conditions: S. cerevisiae bub3 mutant strain, at 50.0 µM, active compounds read high. The method, boiled down: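 Inhibition values come from growth of compound-treated mutant yeast normalised to vehicle-treated controls.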
The nature of assay [6]: NCI Yeast Anticancer Drug Screen. Data for the mlh1 rad18 strain (AID 175). As to conditions: S. cerevisiae mlh1 rad18 strain growth inhibition; at 50.0 µM; active compounds read high. The method in brief: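 Cells of a genetically altered yeast strain, deficient in DNA damage repair, were treated with compound. Their growth was then compared with that of vehicle-treated cultures to give inhibition.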

This is part of a sample that, as a whole, favours compounds with a hit. Of some 79,000 tested, about 15% had one in any assay. A number with no mark means an inactive call. Active and inactive are the calls of the source. Cut-off read from the data, not from the text of the source: active = growth inhibition above about 70%; inactive = the rest.

With `CCOc1ccc(C(C)c2cc3c(cc2OCCO)OCO3)cc1` (stereo not given), the growth inhibition in assay [1] was 28.6%; in assay [2] it was 29.2%; in assay [3] it was 69%; in assay [4], 59.9%; in assay [5], -29.6%; in assay [6], 68.5%.

Turning to `CCN(CC)CCCC(C)NC1CCCc2cc3c(cc21)C(=O)c1ccccc1C3=O` (stereo not given), the growth inhibition in assay [1] was 34%; in assay [2], 13.8%; in assay [3], 38.1%; in assay [4], 14.9%; in assay [5], -4.5%; in assay [6] it was 33.1%.

With `CN(C)c1c([N+](=O)[O-])cc2[nH]cnc2c1[N+](=O)[O-]`, the growth inhibition in assay [1] is 21.2%; in assay [2], 12.2%; in assay [3] it was 13.3%; in assay [4], -2.9%; in assay [5] it was 19.4%; in assay [6], 13.7%.

Consider `C[N+]1=C2[B-](C(C)(C)C)=[N+](C(C)(C)C)[B-]2(C(C)(C)C)[N+](C)=C2[B-](C(C)(C)C)=[N+](C(C)(C)C)[B-]21C(C)(C)C` (stereo not given), for which the growth inhibition is 2.65% in assay [1]; 0% in assay [2]; 9.35% in assay [3]; -8.35% in assay [4]; -4.1% in assay [5]; -9.85% in assay [6].

For the compound `CC1([N+](=O)[O-])COC2(CCCC2)OC1`, the growth inhibition in assay [1] is 26.4%; in assay [2], 12.2%; in assay [3] it was 4.75%; in assay [4] it was -21.8%; in assay [5], -12.9%; in assay [6], 33.6%.

`CSC(SC)=C1Sc2cccc(Cl)c2S1`: the growth inhibition in assay [1] is 1.65%; in assay [2] it was 11.3%; in assay [3], 29.2%; in assay [4], -14.7%; in assay [5], -15.1%; in assay [6], -13.8%.

`CC1(C)CC2(C)CC1CC2O` (stereo not given): the growth inhibition was 3.5% in assay [1]; 9.6% in assay [2]; -1.95% in assay [3]; 14.8% in assay [4]; 3.85% in assay [5]; -25.4% in assay [6].

`CCCCN1CCSC1=S`: the growth inhibition is 99.5% (active) in assay [1]; 99.7% (active) in assay [2]; 98.2% (active) in assay [3]; 98% (active) in assay [4]; 99.5% (active) in assay [5]; 99.5% (active) in assay [6].

With `CCCN(CCC)CC(O)CN(CCC)CCC`, the growth inhibition in assay [1] is -0.4%; in assay [2] it was -24.1%; in assay [3], -21.6%; in assay [4], -36%; in assay [5], 5.55%; in assay [6], -0.3%.

On to `BrC1(Br)C2COCOCC21` (stereo not given), for which the growth inhibition in assay [1] was -9.6%; in assay [2] it was -1.4%; in assay [3], -1.05%; in assay [4], 0.55%; in assay [5], -4.75%; in assay [6], 8.05%.

As to `Cc1cc(O)c([N+](=O)[O-])c(C)c1[N+](=O)[O-]`, the growth inhibition in assay [1] is 2.2%; in assay [2], 35.2%; in assay [3], 3.5%; in assay [4], 41.2%; in assay [5], 39.3%; in assay [6] it was 0.25%.

In the case of `CCOC(=O)c1ccc(-n2c(SCC)nc3sc(C)c(C)c3c2=O)cc1`, the growth inhibition was -18.9% in assay [1]; -17.8% in assay [2]; -40.5% in assay [3]; -38.5% in assay [4]; -31.8% in assay [5]; -29.3% in assay [6].

In the case of `ClCC1CCCO1` (stereo not given), the growth inhibition in assay [1] was 23.1%; in assay [2], 12.6%; in assay [3], 31.1%; in assay [4], 3.35%; in assay [5], 24.9%; in assay [6] it was 25.6%.

For `CCCN1C(=O)c2cc(=O)[nH]c(O)c2C1C` (stereo not given), the growth inhibition in assay [1] was -14.2%; in assay [2], -10.9%; in assay [3], -8.75%; in assay [4], 9%; in assay [5] it was -13.3%; in assay [6] it was 0.4%.

As for `O=C1OC(c2ccccc2)=CC1Cc1ccccc1` (stereo not given), the growth inhibition in assay [1] is 34.9%; in assay [2] it was -2.35%; in assay [3], 1.85%; in assay [4], 3.4%; in assay [5] it was -3%; in assay [6] it was -8%.

As for `CC(=O)CCC(=O)CC(=O)CCC(=O)Nc1cc(Cl)ccc1Cl`, the growth inhibition is 15.3% in assay [1]; 24.2% in assay [2]; 19.9% in assay [3]; 31.2% in assay [4]; 2.5% in assay [5]; 6.2% in assay [6].

Turning to `O=S(=O)(O)c1cc(S(=O)(=O)O)c2c(Nc3ccnc4ccccc34)ccc(S(=O)(=O)O)c2c1`, the growth inhibition in assay [1] is -8.25%; in assay [2], -1.3%; in assay [3] it was -19.2%; in assay [4] it was 3.6%; in assay [5], -8.45%; in assay [6] it was 13.8%.

For `c1ccc(N=C2N=c3ccccc3=C2c2c(Nc3ccccc3)[nH]c3ccccc23)cc1`, the growth inhibition is 20.4% in assay [1]; 5.5% in assay [2]; -4.35% in assay [3]; -27.1% in assay [4]; -4.7% in assay [5]; 17.6% in assay [6].

With `CC(NC(=O)C(Cc1ccccc1)NC(=O)OCc1ccccc1)C(=O)NC1C(CO)OC(n2cnc3c(N)ncnc32)C1O` (stereo not given), the growth inhibition in assay [1] was 15.3%; in assay [2] it was -3.9%; in assay [3], -2.1%; in assay [4], -1.1%; in assay [5] it was -2.5%; in assay [6] it was 16.5%.

As to `CC(=O)N(c1ccc(F)c(F)c1)c1ccc(F)c(F)c1`, the growth inhibition in assay [1] was -18.3%; in assay [2] it was -5.55%; in assay [3] it was -0.9%; in assay [4] it was 1.5%; in assay [5] it was 19.6%; in assay [6] it was 14.2%.
